Hits are enriched below; roughly 21% of the tested compounds scored in any of these assays.
DT40 TDP1 no CPT: qHTS for Inhibitors of human tyrosyl-DNA phosphodiesterase 1 (TDP1): qHTS in cells in absence of CPT; AID 686978, 2013; DT40 Tdp1-/- hTDP1 cells, no CPT, ATP luminescence, 48 h; Potency, µM (highest dose often 46.2 µM), for the others: at the highest dose activity change, negative = growth inhibition, most hits filed as inhibitors; 420,000 compounds, 15% hits; also: potency is read from the fitted curve at half-maximal effect; % is scaled to controls: 0 for no effect and ±100 for the full control effect; nearly all actives have a fitted effect of over 55% in size
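Compound effects on proliferation are scored in DT40 Tdp1-/-;hTDP1 cells in the absence of CPT. ATP levels (CellTiter-Glo luminescence) are recorded after a ≥48 hr, 37 °C incubation.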
IL1B secr inh: blocks inflammasome-driven IL-1 beta release. THP-1 LPS/ATP IL-1B secretion, AlphaLISA, 16 h; active compounds read low. AID 743279. activity change, % at 57.5 µM. 360,000 compounds, 4.7% hits; in the data active = activity change below about -50%; inconclusive = mostly about -30% to -49%; also: % is scaled to controls: 0 for no effect and ±100 for the full control effect
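Secreted IL-1B measured by AlphaLISA bead assay after 16 h compound exposure of THP-1 cells; compounds (final up to 57.5 uM) added 1 h before LPS (250 ng/mL) and ATP (1.25 mM) stimulation; lower signal means less secretion.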
D3 antag: blocks the human D3 dopamine receptor; P35462; D3R cells, DiscoveRx beta-arrestin luminescence, antagonist mode; active compounds read low; 360,000 compounds, 2.5% hits; max response, negative = inhibition, %; in the data active = max response below about -50%; inconclusive = no clear call, values can overlap the other calls; also: % is scaled to controls: 0 for no effect and ±100 for the full control effect
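Cells expressing the human receptor were seeded at 1500 cells/well, incubated overnight at 37 degrees C in 5% CO2, then exposed to library compounds with dopamine controls for 90 minutes at 37 degrees C before luminescent detection.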
ClpP mod: qHTS Assay for Activators of ClpP; 340,000 compounds, 1.9% hits; purified B. subtilis ClpP, FRET peptide cleavage, 20 min; Potency, µM (doses to about 57.5 µM), without a hit: top-dose activity change, negative = active; ATP-dependent Clp protease proteolytic subunit (Bacillus subtilis (strain 168)), P80244; active = well fitted falling curve with a large enough effect; inconclusive = small, poorly fitted or top-dose-only effect; inactive = no such curve, though single readings can be large or run the other way; also: potency is read from the fitted curve at half-maximal effect; the source files actives as falling curves though it sought activators and does not explain the sign; nearly all actives have a fitted effect of over 65% in size
Target sequence (P80244 whole entry, looked up): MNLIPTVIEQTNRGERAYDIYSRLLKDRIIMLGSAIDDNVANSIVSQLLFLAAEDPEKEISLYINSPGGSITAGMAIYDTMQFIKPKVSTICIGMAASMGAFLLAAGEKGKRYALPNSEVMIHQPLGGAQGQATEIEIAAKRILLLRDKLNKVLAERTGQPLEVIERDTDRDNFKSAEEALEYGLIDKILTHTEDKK
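ClpP 10 microg/mL final, pH 8 Tris/KCl buffer with BSA, glycerol, Tween-20; compound pinned in; FRET-FV substrate; RT 20 min; Ex320/Em430; ΔFRET vs ADEP 5.8 microM, DMSO, no enzyme.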
DRD3 agonist: D3 dopamine receptor (human) agonism | P35462 | D3R DiscoveRx beta-arrestin cells, luminescence, 90 min | max activation, % | 410,000 compounds, 0.58% hits | AID 652048; in the data active = max activation above about 30%; also: 0% is about no effect
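Agonist-mode cell screen: cells plated at 1500/well and incubated overnight at 37 °C, then exposed to library compounds for 90 min at 37 °C. Detection reagent was added for 30–60 min at room temperature, and luminescence was read.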
TDP1 cell CPT: growth inhibition of DT40 Tdp1-/-;hTDP1 cells with camptothecin (screen for TDP1 inhibitors) | Potency, µM (highest dose often 46.2 µM), without a hit: at the highest dose activity change, negative = growth inhibition, usual class: inhibitors | 420,000 compounds, 12% hits | chicken DT40 Tdp1-/-;hTDP1 cells + 20 nM CPT, ATP luminescence, 48 h; also: potency is read from the fitted curve at half-maximal effect; % is scaled to controls: 0 for no effect and ±100 for the full control effect; nearly all actives have a fitted effect of over 55% in size
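Chicken DT40 Tdp1-/- cells complemented with human TDP1, 400 cells/well, exposed to compounds plus 20 nM camptothecin for at least 48 h at 37 C; viability read as ATP content by CellTiter-Glo luminescence.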
* hit, by the source's call; ? = inconclusive; · = no result given. Unless noted, calls follow the shape of the dose curve; as a rule, active = well fitted inhibition curve with a large enough effect; inconclusive = small, poorly fitted or top-dose-only effect; inactive = flat fitted curve, though single readings scatter.

SMILES	DT40 TDP1 no CPT	IL1B secr inh	D3 antag	ClpP mod	DRD3 agonist	TDP1 cell CPT
Cc1ccccc1CS(=O)(=O)c1ncc(Cl)c(C(=O)Nc2nnc(C(C)C)s2)n1	10µM*	·	·	-2%	-14	8.2µM*
COCCCNc1nc2c(c(=O)n(C)c(=O)n2C)n1Cc1ccccc1	12µM*	·	·	2%	4	16µM*
Cc1nc(C)c(-c2csc(Nc3ccccn3)n2)s1	?	0	11	-9%	4	-60%
Cc1c(Cl)cccc1NC(=O)N1CCCN(c2nc(-c3ccccc3)ns2)CC1	?	-61*	0	·	8	?
CC(C)c1ccc(NC(=O)C2CC(=O)Nc3nc4ccccc4n32)cc1 (configuration not stated)	15%	0	7	2%	9	1%
Cc1ccc2ncc(C(=O)N3CCN(c4ccccc4F)CC3)c(=O)n2c1	-6%	·	·	-12%	-7	0%
CCn1cc(Cl)c(C(=O)N2N=C(c3ccc4ccccc4c3)CC2c2ccccc2O)n1 (configuration not stated)	15µM*	?	7	-6%	-5	?
CCc1ccc2nc(SCC(=O)N3CCCCC3)c(C#N)cc2c1	?	27	?	2%	-1	?
CCOc1ccccc1NC(=O)Cn1c(=O)n(Cc2cccs2)c(=O)c2cccnc21	-6%	·	·	-10%	1	2%
c1coc(C2=NCCc3ccccc32)c1	3%	4	11	1%	1	-13%
Cn1c(=O)c2c(-c3ccccc3)n(-c3cccc(C#N)c3)cc2n(C)c1=O	23µM*	·	·	-7%	-3	16µM*
Cc1nnc(N2CCC(C(=O)NCCC(C)C)CC2)c2nn(-c3ccc(Cl)cc3)c(C)c12	21µM*	·	·	-29%	-3	?
COC(=O)c1cc(NC(=O)CCc2c(C)nc3nc(C)nn3c2C)cc(C(=O)OC)c1	-30%	·	·	4%	0	1%
CC(C)(C)C(=O)Nc1ccc(C(=O)N/N=C/c2ccccc2OC(=O)c2ccc(Cl)cc2)cc1	4.6µM*	3	11	1%	5	5.2µM*
N=c1oc2ccc(Br)cc2cc1C(=O)NC1CCCCCC1	9.2µM*	-23	9	0%	-5	16µM*
CCOC(=O)c1cc(C#N)c(N2CCN(c3ccccn3)CC2)nc1-c1ccccc1	21µM*	-22	3	·	-2	?
CC(C)CC1c2[nH]c3ccccc3c2CCN1CCCn1cccn1 (configuration not stated)	?	-19	-9	·	4	8%
COc1cc(OC)c2cc(C(=O)N[C@H](C(=O)N3CCC[C@H]3C(=O)O)C(C)C)n(C)c2c1	-1%	-11	11	5%	-8	9%
CN(C)c1ccc(CNC(=O)CCCN2C(=O)CCn3nc(-c4cn(C)c5ccccc45)cc32)cc1	-19%	·	·	-13%	-3	?
CSc1cccc(NC(=O)c2ccc3c(c2)CCCN3S(C)(=O)=O)c1	?	·	·	-27%	-12	16µM*
CC(C)C1N=C(c2ccc3c(c2)OCO3)CC(c2ccccc2O)N1 (configuration not stated)	4.6µM*	-19	-8	-1%	-8	5.2µM*
c1ccc(COc2ccc(CNCc3cccnc3)cc2)cc1	?	-63*	-4	·	-2	-17%
NC(CSCSCC(N)C(=O)O)C(=O)O (configuration not stated)	-2%	·	·	·	·	-1%
COc1cccc(C(=O)Nc2ccc3c(c2)CCCN3C(=O)c2cccs2)c1OC	13µM*	?	6	-1%	11	16µM*
Cc1ccc(CNC(=O)c2cccc3c2C(=O)c2ccc(N4CCCCC4)cc2S3(=O)=O)cc1	?	13	43	-3%	-7	29µM*
O=C(CSC1=NCCS1)Nc1cccc2ccccc12	16µM*	-5	8	-16%	-1	?
c1ccc2[nH]c(CCCCCc3nc4ccccc4[nH]3)nc2c1	?	-4	-3	0%	-13	?
